Laboratory results as given in PubChem BioAssay AID1465 (SRMLSC, 2008).
The campaign covered roughly 220,000 compounds. About 160 (0.073%) were called active. Not all results are given here. Potency and affinity values are given separately. Unmarked numbers belong to inactive results.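 How the source made its calls: active means fold induction of absorbance versus untreated yeast above a set limit, then at least 30% activation at any dose in follow-up; inconclusive means repeats straddling the limit, or above it without dose testing; inactive means fold induction below the set limit.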

Assay: mitochondrial function rescue without frataxin homolog – Friedreich's ataxia, plus single-dose screen, dose response (AID 1465)
Details: S. cerevisiae Yfh1-off respiration, WST-1 reduction, 72 h; at 50 µM; hits give high values

Row | Compound | fold induction
1 | CC[n+]1c(/C=C2/C=C(C)CC(C)C2)sc2ccccc21 (stereo not given) | 0.96
2 | CC[n+]1c(/C=C(\C)SC)sc2ccccc21 | 0.92
3 | CC[n+]1c(/C=C2\C=C(C)CC(C)(C)C2)sc2ccccc21 | 0.86
4 | CC[n+]1c(/C=C2\C=C(C)CC(C)C2)sc2ccccc21 (stereo not given) | 0.873
5 | COc1ccc(C(=O)COC(=O)c2ccc(N(C)C)cc2)cc1 | 1.01
6 | Cc1[nH]nc(SCC(=O)NC2CCCC2)c1[N+](=O)[O-] | 1.05
7 | COCC(=O)N1CCCN(c2nc3c(C)cccc3cc2C#N)CC1 | 0.96
8 | CCC(=O)N1COC[C@@H]1Cc1ccccc1 | 1.04
9 | COC(=O)c1cc2c(ccn2-c2ccc(F)cc2)n1Cc1ccc(C#N)cc1 | 1.03
10 | CCC(C(=O)O)N1C(=O)/C(=C/C(C)=C/c2ccccc2)SC1=S (stereo not given) | 1.22
11 | Cn1cccc1/C=C1\SC(=S)N(NC(=O)c2ccccc2)C1=O | 1.81
12 | Cn1cccc1/C=C1\SC(=S)N(Nc2ccccc2)C1=O | 1.02
13 | O=C(O)C(Cc1ccccc1)N1C(=O)/C(=C/c2ccccc2)SC1=S (stereo not given) | 0.93
14 | NC(=O)c1cccc2c(=O)oc3ccccc3c12 | 0.99
15 | CN1CCN(C(=O)c2cc(C(C)(C)C)cc(C(C)(C)C)c2)CC1 | 1.02
16 | Cn1nnnc1P(=O)(c1ccccc1)c1ccccc1 | 1.15
17 | O=C(Nc1ccccc1-c1nc2ccccc2[nH]1)c1ccc(N2C(=O)CCC2=O)cc1 | 1.11
18 | O=c1c(N2CCOCC2)c(N2CCOCC2)c1=O | 1.08
19 | CC1=C(N2CCOCC2)CCC1=O | 0.92
20 | Cc1nc2ccc(NC(=O)COc3ccccc3[N+](=O)[O-])cc2s1 | 0.97
21 | CN(C(=O)COC(=O)c1ccc(Cl)cc1N)C1CCCCC1 | 1.06
22 | CC(=O)c1cccc(NC(=O)N2CCCC2C(=O)Nc2c(C)cccc2C)c1 (stereo not given) | 1.07
23 | COc1ccc(C2=NN(c3nc4ccccc4s3)C(=O)/C2=C\N(C)C)cc1 | 1.14
24 | COc1ccc(C2=NN(c3nc(C)cc(C)n3)C(=O)C2)cc1 | 1.09
25 | CC(=O)Oc1cccc(-c2nc3ccccc3c(=O)o2)c1 | 0.89

Row | Compound | fold induction
26 | CCOC(=O)c1[nH]c2ccccc2c1NC(=O)C1CCCCC1 | 1.05
27 | Cc1coc2c1C(=O)C(=O)c1c-2ccc2c1CCCC2(C)C | 1.54
28 | Cc1ccc2c3c(cccc13)-c1ccccc1C2=O | 0.91
29 | Cc1ccc(CN2C(=O)CCC2C(=O)NC(C)C)cc1 (stereo not given) | 1.04
30 | COc1ccc2c(c1)c(CCN1C(=O)c3ccccc3C1=O)cn2C(=O)c1ccco1 | 1.01
31 | CCOc1cc(/C=N\O)cc(Cl)c1OCC | 0.87
32 | CCOc1ccc2nc3ccc4[nH]onc4c3c2c1 | 0.93
33 | CCCCNC1=CC(=O)C(=O)c2ccccc21 | 2.68
34 | O=C1C=C(Nc2ccccc2)c2ccccc2C1=O | 1
35 | O=C(C1CCCO1)N1CCN(C(=S)Nc2ccccc2Cl)CC1 (stereo not given) | 0.94
36 | COCCCn1c(SCc2nnc(-c3ccc(OC)c(OC)c3)o2)nnc1-c1ccncc1 | 1.13
37 | COc1cc(/C=N/NC(=O)c2ccc(C)nc2)cc([N+](=O)[O-])c1O | 1.21
38 | COC(=O)N/N=C/c1cc(OC)c(O)c([N+](=O)[O-])c1 | 1.19
39 | COC(=O)C1CCN(C(=O)Cc2c(OC)ccc3cc(Br)ccc23)CC1 | 0.95
40 | CCOC(=O)C1(Cc2cccc(OC)c2)CCN(CC=C(C)C)CC1 | 1.02
41 | O=[N+]([O-])c1cccc(CSc2cccc[n+]2[O-])c1 | 1.1
42 | O=[N+]([O-])c1ccc(Sc2cccc3cccnc23)c2cccnc12 | 1.02
43 | CCN(C(=O)CSc1ncccc1C(=O)Oc1cccc([N+](=O)[O-])c1)c1cccc(C)c1 | 0.93
44 | O=C(NCCNc1ccc([N+](=O)[O-])cc1)c1ccco1 | 1.23
45 | CCN(CC)S(=O)(=O)c1ccc(N/N=C/c2cccnc2)nc1 | 1.09
46 | Clc1ccc(CSc2ccc(-c3ccccn3)nn2)cc1 | 0.99
47 | c1cncc(CSc2ccc(-c3cccnc3)nn2)c1 | 1.13
48 | Cc1cc(C(=O)N/N=C/c2ccccc2Br)no1 | 0.94
49 | COC(=O)c1nc(NC2=NCCCCC2)n[nH]1 | 1.02
50 | COC(=O)c1cc(OC)c(OC)cc1NC(=O)c1cccc(OC)c1OC | 1.09
